For 43 sequences, binding signal results are on record in publication PMC7819943, “Rice protein-binding microarrays: a tool to detect cis-acting elements near promoter regions in rice”.

Whole data set: some 68,000 sequences, median “fluorescence intensity (a.u.)” near 9,100, cut for the highest 2% near 16,000. The sample holds the highest values, similar sequences and a random draw of the others, so the mix is not that of the screen.

Sequence of OsWRKY34 (Q0JBA9 entry or part of it): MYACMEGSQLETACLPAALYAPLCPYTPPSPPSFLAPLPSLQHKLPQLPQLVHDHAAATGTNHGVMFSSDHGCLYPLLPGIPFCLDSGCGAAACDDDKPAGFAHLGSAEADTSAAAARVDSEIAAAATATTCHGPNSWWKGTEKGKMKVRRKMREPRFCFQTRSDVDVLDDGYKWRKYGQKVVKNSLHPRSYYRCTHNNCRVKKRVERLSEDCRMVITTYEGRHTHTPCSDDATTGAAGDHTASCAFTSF

The target in this test is OsWRKY34 (Oryza sativa, UniProt Q0JBA9 1-250). Nature of the test: protein-binding microarray (RPBM); PBS, 2% BSA, 51.3 ng/ul salmon testes DNA, 50 uM zinc acetate, 200 nM TF, 25 C, 1 h; high values mean tight binding. Conditions: protein: recombinant; tags: N-terminal polyhistidine and DsRed monomer fusion (pET32a); label: CyDye5-dUTP incorporated in the synthesized complementary strand; 3' TTTTT single-stranded linker to array surface; dsDNA, one strand shown. The method, boiled down:
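Using Ni–NTA, transcription factors fused N-terminally to polyhistidine and DsRed were purified after expression in E. coli BL21-CodonPlus. These were incubated at 200 nM with a blocked, double-stranded custom Agilent array for 1 h at 25 °C in a buffer containing 50 µM zinc acetate, and the array was washed. The binding signal is per-feature fluorescence intensity (arbitrary units) on an Axon 4000B scanner.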
For the sequence “CGTAGAAGATGTTGCTGTTGCCGCCGTTGACGAACTTGGTCGGAGTCACCTAGTGCAG”, the binding signal is 8810 fluorescence intensity (a.u.).

On to “AGGAGGCGCTACCTTCTATTCCTCACCGGCTCACCGCTATCGGAGTCACCTAGTGCAG”, for which the binding signal is 9700 fluorescence intensity (a.u.).

“CCTCAACCGTGACTCAGTTATTCAGTTCGACACCCAGCCGCGGAGTCACCTAGTGCAG”: the binding signal was 8070 fluorescence intensity (a.u.).

Turning to “CACTATTCCTTTCCGGATTGCTTCTGCGTTCTACTTGATGCGGAGTCACCTAGTGCAG”, the binding signal is 11000 fluorescence intensity (a.u.).

With “TTTTAATCTCATTTTTTTTAACGGTTTTGCTATAATTTTTCGGAGTCACCTAGTGCAG”, the binding signal is 8850 fluorescence intensity (a.u.).

For “TACCTCCATATTTTAATGTATGACGCCGTTGACTTTTTATCGGAGTCACCTAGTGCAG”, the binding signal was 28900 fluorescence intensity (a.u.).

In the case of “TCATTCCGATTTGGTGGGGTTTGAGTTTGATTGATTCTTTCGGAGTCACCTAGTGCAG”, the binding signal was 19300 fluorescence intensity (a.u.).

Regarding “AGAGCGGGTGGGAGGCGAAGTAGACAGGGGCGGGGCGCATCGGAGTCACCTAGTGCAG”, the binding signal is 15700 fluorescence intensity (a.u.).

As to “TCACGTTCAACGTTTGACTGTTCGTCTTATTTAAAATTTTCGGAGTCACCTAGTGCAG”, the binding signal was 8400 fluorescence intensity (a.u.).

For the sequence “GCTCAGATTGTTCATCAAGTTTTTCCTCTGTGCTCTGTTTCGGAGTCACCTAGTGCAG”, the binding signal was 8890 fluorescence intensity (a.u.).

As for “TCCTATGTTTTTCCTGCGGTCCAATCAAACGGTCATTCTTCGGAGTCACCTAGTGCAG”, the binding signal is 12300 fluorescence intensity (a.u.).

For the sequence “GACACTAGGACAGTACGTAGCTACCTCTCCACTGCTCTGCCGGAGTCACCTAGTGCAG”, the binding signal was 8730 fluorescence intensity (a.u.).

Turning to “GTTGAGGGACCCGCTGGATCTGGTTTTTGATTGAAGGATACGGAGTCACCTAGTGCAG”, the binding signal was 8800 fluorescence intensity (a.u.).

“GGTTCAAATTAACTTTTCAATCTTGGCTGTGTTTGGATCCCGGAGTCACCTAGTGCAG”: the binding signal was 9630 fluorescence intensity (a.u.).

Turning to “ACTAAGTGCGTGATTGTTTCAGATTTGTTTGGGTTGCGGTCGGAGTCACCTAGTGCAG”, the binding signal is 9410 fluorescence intensity (a.u.).

Take “ATGGTTCGATTATTGGTGGAGTTCTCTCTCGGTTTCTCCGCGGAGTCACCTAGTGCAG”: the binding signal was 10600 fluorescence intensity (a.u.).

As for “GGGGATTTGGGGAGACTTTTGGAGGGGAGGAGAGAGGGCGCGGAGTCACCTAGTGCAG”, the binding signal is 19700 fluorescence intensity (a.u.).

With “AACTTCGCAAGAGGCATGCTCTCCAGCCTCAATTTTCATGCGGAGTCACCTAGTGCAG”, the binding signal was 8410 fluorescence intensity (a.u.).

Regarding “CTTCTTAGCTTCCGTGTCATGTTTCTTTTTGTTATCTTTTCGGAGTCACCTAGTGCAG”, the binding signal was 10800 fluorescence intensity (a.u.).

Regarding “ACAATGTGACCCTATGTACAATTTACTCATATATTTTTATCGGAGTCACCTAGTGCAG”, the binding signal is 9570 fluorescence intensity (a.u.).

Regarding “TTTATACTCCTTCTGTTTCATATTATTTTTTTCTACTAGTCGGAGTCACCTAGTGCAG”, the binding signal was 8860 fluorescence intensity (a.u.).

With “GCGAGAGGGGACTGGGGAGGGGAGGGGCGGCGCTCGCTGGCGGAGTCACCTAGTGCAG”, the binding signal is 12500 fluorescence intensity (a.u.).

For the sequence “GTTTTGTATGGTTCTCTGGATATATTACTGCCTGTAAATTCGGAGTCACCTAGTGCAG”, the binding signal is 8320 fluorescence intensity (a.u.).

For “ACGGGGATGACTCCGATGACTCTCCTGGCCTCGCCGCCTCCGGAGTCACCTAGTGCAG”, the binding signal is 8120 fluorescence intensity (a.u.).

Turning to “CTTTGGCTTCTTGCCTACCGCGTTCTTGGTGATCGTTGGTCGGAGTCACCTAGTGCAG”, the binding signal is 8270 fluorescence intensity (a.u.).

Turning to “TAATTTTTATAGGCCTGTTCATATTTTCTACCGTTGATTTCGGAGTCACCTAGTGCAG”, the binding signal is 10300 fluorescence intensity (a.u.).

Regarding “ACAGTTTTCTCCATCTTGGCCATTCGTGTGCTATATCCATCGGAGTCACCTAGTGCAG”, the binding signal was 16500 fluorescence intensity (a.u.).

As for “CTCTCTCTCTCCTCGCGTGACTCGCGCGTGCCCTCGCCGCCGGAGTCACCTAGTGCAG”, the binding signal was 8130 fluorescence intensity (a.u.).

As to “TACTGGTCGTCTGGTCTACTCCGTCTCTCCTCTTCTCTCCCGGAGTCACCTAGTGCAG”, the binding signal is 12200 fluorescence intensity (a.u.).

“GGCTGGGGTGGGCTCTACTTGACAGACTGATACTCCTACTCGGAGTCACCTAGTGCAG”: the binding signal was 19600 fluorescence intensity (a.u.).

As to “GTGGGTTTTTTTTTTTGGTTTGTTTCTTCCTCTGGCCATTCGGAGTCACCTAGTGCAG”, the binding signal is 19800 fluorescence intensity (a.u.).

As for “ATCGGGGTTGTTGTTTTTGTAGCTGCTTAAGCTTTTTATTCGGAGTCACCTAGTGCAG”, the binding signal was 14100 fluorescence intensity (a.u.).

On to “GCGGGCGGAGGAGCTCGGGCGTGGGCGGGGAGGGCGGATCCGGAGTCACCTAGTGCAG”, for which the binding signal was 20800 fluorescence intensity (a.u.).

Consider “CTCTCAGCCGGTCTATCAATTCCCCTTTCTGATACAATAACGGAGTCACCTAGTGCAG”, for which the binding signal is 9570 fluorescence intensity (a.u.).

With “CCGTGGGCCAGACCTTTTTCTTCGACGCTAGACCTGACTACGGAGTCACCTAGTGCAG”, the binding signal was 9780 fluorescence intensity (a.u.).

Consider “GTCCGTCTTGTTTTCTCCTGCGTCACAATTGTCCCGTATTCGGAGTCACCTAGTGCAG”, for which the binding signal is 18500 fluorescence intensity (a.u.).

As to “TCTTTCTTCCATTGCACCTAGCTTTCATCTTCTTCTCTTCCGGAGTCACCTAGTGCAG”, the binding signal was 14200 fluorescence intensity (a.u.).

Consider “GCACAAAACCCTCGAGCACCGCCCGCCGCTATATAACAACCGGAGTCACCTAGTGCAG”, for which the binding signal was 9960 fluorescence intensity (a.u.).

In the case of “TGTCCAGTCGTCACCCTGCTGCTTCCCTGCCACTGCCCTACGGAGTCACCTAGTGCAG”, the binding signal was 17000 fluorescence intensity (a.u.).

Turning to “TTATGGTTGTTTTCTTCGGTTCTTTGTTTTTTTAAAAAAACGGAGTCACCTAGTGCAG”, the binding signal was 11600 fluorescence intensity (a.u.).

Regarding “TTTTCTATACTGTATTTTGTGTCATTTTCAATCATTGATTCGGAGTCACCTAGTGCAG”, the binding signal is 14400 fluorescence intensity (a.u.).

As for “GGGTTTTCCACGTTAAATCTCGTGTCTTCTGTGTTTGATCCGGAGTCACCTAGTGCAG”, the binding signal was 12000 fluorescence intensity (a.u.).

“ACGGTGTATATTTGTGGTGTGGCGGGTGTGGCATTGGATTCGGAGTCACCTAGTGCAG”: the binding signal is 16700 fluorescence intensity (a.u.).
